Data on 21 compounds can be found in PubChem BioAssay (Tox21).

In assay [1] the target is Retinoic acid receptor RXR-alpha (Homo sapiens) (UniProt P19793). Kind of assay: qHTS assay to identify small molecule agonists of the RXR signaling pathway (AID 1159527; calls by dose curve; further: nearly all actives have a fitted effect of over 35% in size). In a few lines:
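Using 9-cis retinoic acid as the reference agonist, chemicals were tested in HEK 293T cells […] for 16 hr; substrate loading lasted 2 hr at room temperature.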
A general note: In qHTS, concentration-response curves come from the screen itself.

A short description of assay [2]: qHTS assay to identify small molecule agonists of the RXR signaling pathway - cell viability counter screen (AID 1159529). Further: series mostly up to about 77 µM; nearly all actives have a fitted effect of over 50% in size. In a few lines:
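Compounds dissolved in DMSO were pinned onto HEK 293T cells carrying a beta-lactamase reporter under RXR-alpha control and incubated 16 hr. Cytotoxicity was then quantified by CellTiter-Glo luminescence.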

A short description of assay [3]: qHTS assay to identify small molecule antagonists of the retinoid acid receptor (RAR) signaling pathway - cell viability counter screen (AID 1159551). Further: nearly all actives have a fitted effect of over 35% in size. In a few lines: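 C3RL4 RARE-luciferase cells, 1,000/well, incubated overnight, then dosed with compound plus 1 uM retinol (final). After 6 hr at 37 C, viability read by CellTiter-Glo ATP luminescence following 30 min at room temperature.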

The nature of assay [4]: qHTS assay to identify small molecule antagonists of the estrogen related receptor (ERR) signaling pathway from Tox21 library - cell viability counter screen (AID 1224834). Further: nearly all actives have a fitted effect of over 30% in size. In a few lines:
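ERR reporter cells, 2,000 per well, rested 6 h, then exposed to compound in DMSO for 17.5 hours at 37 C. Viability read as fluorescence after 30 min with CellTiter-Fluor.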

Assay [5] deals with Luciferin 4-monooxygenase (Photinus pyralis) (UniProt P08659). Put plainly: qHTS assay to identify small molecule inhibitors of firefly luciferase (AID 1224835). Further: nearly all actives have a fitted effect of over 25% in size. Further: potency means the concentration at half of the fitted maximal effect. The gist of the method: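 Quantitative HTS format; KM concentrations of both substrates. Purified P. pyralis FLuc activity quantified from luminescence images.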
Assay [6] in a line: qHTS assay to identify small molecule agonists of the constitutive androstane receptor (CAR) signaling pathway - cell viability counter screen (AID 1224836). Further: nearly all actives have a fitted effect of over 45% in size. Further: potency means the concentration at half of the fitted maximal effect. In a few lines: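 23 h treatment, 37 C, 5% CO2. Cell line: HepG2 stably expressing hCAR with a CYP2B6-2.2kb construct. Co-treatment: PK11195, 0.75 uM final. Read-out: CellTiter-Fluor fluorescence intensity.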
Assay [7] can be described thus: qHTS assay to identify small molecule antagonists of the constitutive androstane receptor (CAR) signaling pathway - cell viability counter screen (AID 1224837). Further: series mostly up to about 92 µM; nearly all actives have a fitted effect of over 45% in size. In a few lines: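 HepG2 cells stably carrying hCAR and CYP2B6-2.2kb reporter, stimulated with 50 nM CITCO and compounds at 15 concentrations for 23 h at 37 C. Viability measured by CellTiter-Fluor fluorescence.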

A short description of assay [8]: qHTS assay to identify small molecule antagonists of the estrogen related receptor signaling pathway with the pleiotropic PPARgamma coactivator (PGC) from Tox21 10K library - cell viability counter screen (AID 1224840; active means well fitted cell-killing curve with a large enough effect in the repeat runs, not every such curve was filed as active; further: nearly all actives have a fitted effect of over 40% in size). In a few lines: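 PGC/ERR cells (2,000/well) plated 6 h, then compound-treated for 17.5 h at 37 C. Viability measured by CellTiter-Fluor fluorescence after 30 min at 37 C, multiplexed with the pathway assay.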

Assay [9] can be described thus: qHTS assay to identify small molecule antagonists of the retinoic acid receptor (RAR) signaling pathway (AID 1159552; further: nearly all actives have a fitted effect of over 50% in size). In a few lines:
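Test chemicals and DMSO controls were pin-transferred onto C3RL4 cells a day after seeding; retinol (1 uM final) followed at once. Luminescent reporter output was quantified after 6 hr of co-incubation and 30 min with detection reagent.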

Assay [10] can be described thus: qHTS assay to identify small molecule agonists of the retinoic acid receptor (RAR) signaling pathway (AID 1159553). The gist of the method:
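C3RL4 RARE-luciferase cells were seeded at 1,000/well and grown overnight at 37 C, then exposed to compounds for 6 hr at 37 C, 5% CO2. Luciferase reagent was added and luminescence was read after 30 min at room temperature.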

The target in assay [11] is Nuclear receptor subfamily 1 group I member 3 (Homo sapiens) (UniProt Q14994). Kind of assay: qHTS assay to identify small molecule antagonists of the constitutive androstane receptor (CAR) signaling pathway (AID 1224838). Further: nearly all actives have a fitted effect of over 40% in size. Further: potency means the concentration at half of the fitted maximal effect. In a few lines: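 HepG2 cells stably carrying hCAR and a CYP2B6-2.2kb luciferase reporter, seeded 4 hrs before compound (15 concentrations). Stimulated with 50 nM CITCO for 24 hr at 37 C. ONE-Glo luminescence read after 30 min at room temperature.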

Assay [12] in a line: qHTS assay to identify small molecule antagonists of the estrogen related receptor (ERR) signaling pathway - cell viability counter screen (AID 1224818). Further: series mostly up to about 46 µM. The gist of the method:
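ERR cells, 2,000 per well, compound added after 6 h and incubated 17.5 h at 37 C. Viability read by CellTiter-Fluor fluorescence after a further 30 min at 37 C.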

Assay [13] is described as follows: qHTS assay to identify small molecule antagonists of the estrogen related receptor signaling pathway with the pleiotropic PPARgamma coactivator (PGC) cell viability counter screen (AID 1224822; further: series mostly up to about 46 µM). In a few lines:
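PGC/ERR cells rested 6 h, then compound-treated 17.5 h at 37 C. CellTiter-Fluor added for 30 min at 37 C, viability measured by fluorescence intensity.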

Assay [14] has as its target Nuclear receptor subfamily 1 group I member 3 (Homo sapiens) (UniProt Q14994). Kind of assay: qHTS assay to identify small molecule agonists of the constitutive androstane receptor (CAR) signaling pathway (AID 1224839). Further: series mostly up to about 92 µM; nearly all actives have a fitted effect of over 15% in size. In a few lines:
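Compounds tested at 15 concentrations on HepG2 cells stably harbouring hCAR and CYP2B6-2.2kb reporter constructs, co-treated with PK11195 (0.75 uM final), 24 h at 37 C; luminescent reporter signal quantified.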

A short description of assay [15]: qHTS assay to identify small molecule antagonists of the estrogen related receptor signaling pathway with the pleiotropic PPARgamma coactivator (PGC) from Tox21 10K library (AID 1224841; call rule not given here; further: series mostly up to about 92 µM; actives are mostly falling curves and most rising ones were filed inactive; nearly all actives have a fitted effect of over 50% in size). In a few lines: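 PGC/ERR cell line, 2,000 cells/well, pre-incubated 6 hours at 37 C, then exposed to compounds for 18 hours at 37 C; luciferase read with One-Glo luminescence after 30 min at room temperature.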

A short description of assay [16]: qHTS assay to identify small molecule agonists of the estrogen related receptor signaling pathway with the pleiotropic PPARgamma coactivator (PGC) from Tox21 10K library (AID 1224842). Further: nearly all actives have a fitted effect of over 15% in size. In a few lines: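 PGC/ERR reporter cells (NTP line) were seeded 2,000 per well, rested 6 h at 37 C/5% CO2, then pin-dosed with compounds in DMSO for 18 h at 37 C; luciferase read by One-Glo luminescence after 30 min at room temperature.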

Inconclusive results are not listed. Active and inactive are the calls of the source. Unless noted, the call rests on the fitted dose curve; in most records, active means well fitted curve in the direction sought with a large enough effect in the repeat runs; inconclusive means weak or mixed curves; inactive means no such curve, though single readings can be large; an effect the other way counts as inactive or inconclusive.

Chain of Retinoic acid receptor RXR-alpha (Homo sapiens) (P19793 whole entry, looked up): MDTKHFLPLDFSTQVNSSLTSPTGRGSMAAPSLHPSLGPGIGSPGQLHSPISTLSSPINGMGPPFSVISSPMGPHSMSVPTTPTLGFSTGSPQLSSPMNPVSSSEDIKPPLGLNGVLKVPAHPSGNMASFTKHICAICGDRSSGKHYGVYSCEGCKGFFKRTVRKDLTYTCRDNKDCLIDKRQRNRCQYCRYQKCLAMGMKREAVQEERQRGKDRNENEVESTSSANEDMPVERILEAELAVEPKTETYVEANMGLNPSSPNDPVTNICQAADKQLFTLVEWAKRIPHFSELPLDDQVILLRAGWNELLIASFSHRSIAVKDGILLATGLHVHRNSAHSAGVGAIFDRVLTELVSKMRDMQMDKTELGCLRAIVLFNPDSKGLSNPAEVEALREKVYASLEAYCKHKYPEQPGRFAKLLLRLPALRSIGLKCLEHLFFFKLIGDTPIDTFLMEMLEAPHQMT
Chain of Luciferin 4-monooxygenase (Photinus pyralis) (P08659 whole entry, looked up): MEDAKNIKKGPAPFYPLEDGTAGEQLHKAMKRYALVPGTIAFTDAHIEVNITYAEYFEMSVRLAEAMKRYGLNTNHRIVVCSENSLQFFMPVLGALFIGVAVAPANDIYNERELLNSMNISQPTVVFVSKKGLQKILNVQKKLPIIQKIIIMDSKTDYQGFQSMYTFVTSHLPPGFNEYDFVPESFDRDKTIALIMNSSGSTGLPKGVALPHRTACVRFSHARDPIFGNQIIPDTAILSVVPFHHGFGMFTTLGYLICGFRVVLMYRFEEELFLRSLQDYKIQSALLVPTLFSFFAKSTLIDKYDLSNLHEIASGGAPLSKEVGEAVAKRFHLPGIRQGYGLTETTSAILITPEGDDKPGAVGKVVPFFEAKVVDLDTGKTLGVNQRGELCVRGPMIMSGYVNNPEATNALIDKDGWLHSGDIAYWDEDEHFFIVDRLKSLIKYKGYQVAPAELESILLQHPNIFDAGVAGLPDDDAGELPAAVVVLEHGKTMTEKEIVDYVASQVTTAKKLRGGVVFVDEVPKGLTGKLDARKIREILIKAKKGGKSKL
Chain of Nuclear receptor subfamily 1 group I member 3 (Homo sapiens) (Q14994 whole entry, looked up): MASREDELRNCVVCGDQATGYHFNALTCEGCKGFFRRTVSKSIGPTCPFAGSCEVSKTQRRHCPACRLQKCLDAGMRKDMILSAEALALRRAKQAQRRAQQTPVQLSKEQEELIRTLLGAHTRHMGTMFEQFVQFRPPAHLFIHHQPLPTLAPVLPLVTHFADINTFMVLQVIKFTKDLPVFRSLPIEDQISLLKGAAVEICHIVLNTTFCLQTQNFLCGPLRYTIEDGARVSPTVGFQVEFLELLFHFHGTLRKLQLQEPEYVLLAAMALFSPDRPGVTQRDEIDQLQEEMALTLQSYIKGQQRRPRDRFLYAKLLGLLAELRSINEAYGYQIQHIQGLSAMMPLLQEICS

For `C[C@@H]1C[C@H]2[C@@H]3CCC4=CC(=O)C=C[C@]4(C)[C@@]3(F)[C@@H](O)C[C@]2(C)[C@@]1(O)C(=O)COP(=O)(O)O`, the Potency entry in [1], in assay [2], in assay [3], in assay [4], in assay [5] and in assay [6] was “inactive” in each case. Further, the Potency entry in assay [7] and in assay [8] was “inactive” each time.

In the case of `O=C(NC(Cc1cc(=O)[nH]c2ccccc12)C(=O)O)c1ccc(Cl)cc1` (stereo not given), the Potency result in assay [1], in assay [2], in [3], in [9], in [10] and in [5] was “inactive” each time. The Potency result in assay [7], in assay [11] and in assay [8] was “inactive” in each case.

For `CC(=O)C(C)=O`, the Potency entry in assay [1], in assay [2], in assay [3], in assay [5], in [6] and in assay [7] was “inactive” each time. The Potency result in [11] and in assay [14] was “inactive” in each case. Moreover, the call in [12] and in [13] was inactive.

On to `CCCCCCCCCCCCCCCC(=O)OCC`, for which the Potency result in assay [1], in [2], in assay [3], in [10], in assay [4] and in assay [5] was “inactive” in each case. The Potency entry in [6], in assay [7] and in [8] was “inactive” in each case.

With `CC(C)COC(=O)c1ccc(O)cc1`, the Potency result in assay [1], in assay [2], in assay [3], in assay [9], in assay [6] and in assay [7] was “inactive” throughout. Also, the Potency entry in assay [11] and in assay [8] was “inactive” in each case. Moreover, in [5], the Potency is 44.7 µM (active).

On to `Cc1cccc(C)c1NC(=O)c1cc(S(N)(=O)=O)c(Cl)cc1O`, for which the Potency result in [1], in [2], in [3], in [9], in [4] and in [6] was “inactive” in each case. The Potency entry in [7], in assay [11], in [14] and in assay [8] was “inactive” each time.

As for `CC(C)(C)C1(CCc2ccc(Cl)cc2)CO1` (stereo not given), the Potency result in assay [1], in assay [2], in assay [3], in assay [4], in [5] and in assay [6] was “inactive” each time. Also, the Potency entry in [7], in [11] and in assay [8] was “inactive” throughout.

For `COc1ccc(CCN(C)CCCN2CCc3cc(OC)c(OC)cc3CC2=O)cc1OC`, the Potency result in assay [1], in assay [2], in assay [3], in assay [9], in [5] and in [7] was “inactive” throughout. The Potency entry in assay [11], in assay [14] and in assay [8] was “inactive” each time.

As for `C/C(C=O)=C\c1ccccc1`, the Potency result in [1], in [2], in [3], in assay [10], in assay [5] and in [6] was “inactive” throughout. Moreover, the Potency entry in [7], in assay [11], in assay [14] and in assay [8] was “inactive” each time.

Regarding `NC(=O)CCCCC(N)=O`, the Potency entry in assay [1], in [2], in [3], in assay [4], in assay [5] and in assay [6] was “inactive” in each case. Besides, the Potency entry in assay [7], in assay [11] and in assay [8] was “inactive” each time.

As to `Cc1cccc2sc(N)nc12`, the Potency result in [1], in [2], in assay [3], in [9], in [4] and in assay [6] was “inactive” each time. For the same compound, the Potency entry in assay [7], in assay [11] and in assay [8] was “inactive” each time.

`CC[C@H]1OC(=O)[C@H](C)[C@@H](O[C@H]2C[C@@](C)(OC)[C@@H](O)[C@H](C)O2)[C@H](C)[C@@H](O[C@@H]2O[C@H](C)C[C@H](N(C)C)[C@H]2O)[C@](C)(O)C[C@@H](C)C(=O)[C@H](C)[C@@H](O)[C@]1(C)O`: the Potency entry in [1], in assay [2], in [3], in assay [9], in assay [4] and in assay [5] was “inactive” each time. Besides, the Potency entry in [6], in assay [7], in [11], in assay [14] and in assay [8] was “inactive” throughout.

For the compound `COC(C)(C)OC`, the Potency entry in assay [1], in [2], in assay [3], in assay [4], in assay [5] and in assay [6] was “inactive” each time. The Potency entry in assay [7], in assay [8], in assay [15] and in [16] was “inactive” throughout.

Turning to `Cc1ccc2c(c1[N+](=O)[O-])C(=O)c1ccccc1C2=O`, the Potency result in assay [1], in assay [2], in [3], in [9], in assay [5] and in assay [14] was “inactive” each time. For the same compound, the Potency result in assay [8] and in assay [15] was “inactive” throughout. Moreover, the Potency is 6.73 µM (active) in assay [6] and 0.673 µM (active) in assay [11].

As for `Nc1nc(-c2ccc([N+](=O)[O-])cc2)cs1`, the Potency result in [1], in [2], in [3], in [9], in assay [4] and in [5] was “inactive” throughout. For the same compound, the Potency entry in [6], in assay [7] and in assay [8] was “inactive” throughout.

As to `CCOC(=O)N1CCC(Nc2ccc(Cl)cc2N)CC1`, the Potency result in assay [1], in assay [2], in assay [3], in assay [10], in assay [5] and in assay [6] was “inactive” each time. Further, the Potency entry in assay [7], in assay [11], in [14] and in [8] was “inactive” each time.

As to `Cc1c[nH]c2ccccc12`, the Potency result in assay [1], in assay [2], in [3], in [10], in assay [4] and in assay [5] was “inactive” throughout. Further, the Potency entry in assay [7], in [11], in [8] and in assay [16] was “inactive” in each case.

Take `O=S(=O)(O)CO`: the Potency entry in assay [1], in [2], in [3], in assay [10], in assay [4] and in [5] was “inactive” each time. For the same compound, the Potency entry in assay [7], in assay [11], in [14] and in [8] was “inactive” each time.

For `C1=CCC2CC=CC2C1` (stereo not given), the Potency entry in [1], in assay [2], in [3], in assay [4], in assay [5] and in [6] was “inactive” each time. In addition, the Potency result in assay [7], in assay [8], in [15] and in assay [16] was “inactive” throughout.

With `O=C(O)c1cc(Cl)cc(Cl)c1O`, the Potency entry in [1], in assay [2], in assay [3], in assay [4], in assay [5] and in assay [6] was “inactive” throughout. Also, the Potency entry in [7], in assay [15] and in assay [16] was “inactive” each time.

With `CC1CCCO1` (stereo not given), the Potency entry in assay [1], in assay [2], in assay [3], in assay [4], in assay [5] and in assay [6] was “inactive” each time. The Potency entry in assay [7], in assay [11], in assay [14] and in assay [8] was “inactive” throughout.
